These results are taken from PubChem BioAssay AID651871 (Sanford-Burnham Center for Chemical Genomics, 2012).

Where “and” joins values, the source holds several entries; their conditions need not be identical. Identical values can stand only once.

In this experiment the test system is H9c2. The experiment is described as follows: cardiomyocyte survival under oxidative or metabolic stress – cell-based, panel, H9c2 and HL-1, ATP luminescence, set 2, SAR follow-up (AID 651871).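 Further: cells exposed to stressor for 2 h before ATP readout; reference of the scale not given here.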 The conditions noted are these: H9c2/HL-1 cardiomyocytes, 2-deoxyglucose stress, with 2-deoxyglucose; run 14, at 79 µM (top of the series).
Take `COc1ccc2nc(-c3cc(OC)c(OC)c(OC)c3)cc(C(=O)NCC(=O)Nc3ccc(C(C)=O)cc3)c2c1`: the activity (protection/inhibition) came to 89.3%.

For the molecule `COc1ccc2c(c1OC)C(=O)N1c3ccccc3C(=O)N(Cc3cccc(Cl)c3Cl)C21` (stereo not drawn), the activity (protection/inhibition) was 74.7% and 78.2% and -6.22%.

As to `CCOC(=O)c1cccc(NC(=O)CNC(=O)c2cc(-c3cc(OC)c(OC)c(OC)c3)nc3ccccc23)c1`, the activity (protection/inhibition) came out at 95.1%.
